Source: PubChem BioAssay
VACV Venus inh: qHTS for Stage-Specific Inhibitors of Vaccinia Orthopoxvirus: Venus Reporter Primary qHTS; Vaccinia virus Venus reporter expression, fluorescence; Potency, µM (series often up to 36.5 µM), usual class: inhibitors; hit rate 0.46% among 330,000; AID 720580, 2013; calls by dose curve; tested in A549 cells; also: nearly all actives have a fitted effect of over 30% in size
HCMV antiviral: qHTS Assay for inhibitors of the human cytomegalovirus (HCMV) | HFF cells, HCMV-luciferase reporter, 72 h; hits give low values | activity change, negative = inhibition, % at 57.5 µM | hit rate 4.5% among 410,000; in the data active = activity change below about -60%; inconclusive = no clear call, values can overlap the other calls; inactive = above about -39%
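Screen run at 2 compound doses on HFFs infected with reporter HCMV, MOI 1 PFU/cell. Luciferase activity from cell lysates at 72 h post infection gave inhibition relative to buffer-only and Salinomycin wells.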
HCV inhibitor: qHTS Assay for Inhibitors of Hepatitis C Virus (HCV); hit rate 3.4% among 340,000; Huh7.5.1 HCVcc-Cre infection, luciferase reporter, 44 h; Potency, µM (doses to about 41.8 µM), actives largely listed as inhibitors; active = well fitted inhibition curve with a large enough effect; inconclusive = small, poorly fitted or top-dose-only effect, or another doubt; inactive = no such curve, though single readings can be large or run the other way
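Cells (1,000/well) were plated 4 h before compound, then infected with HCVcc-Cre virus (~0.5 moi). After 44 h further culture, infection was read as luciferase luminescence following a 15 min substrate incubation at room temperature.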
VACV mCherry inh: qHTS for Stage-Specific Inhibitors of Vaccinia Orthopoxvirus: mCherry Reporter Primary qHTS; Vaccinia virus mCherry reporter infection, fluorescence; Potency, µM (top dose mostly 36.5 µM), hits mostly inhibitors; hit rate 0.63% among 310,000; AID 720579, 2013; calls by dose curve; tested in A549 cells; also: nearly all actives have a fitted effect of over 35% in size
FMDV antiviral: High Throughput Screening for Foot and Mouth Disease Virus Antivirals; FMDV antiviral cell-based qHTS; hit rate 1.2% among 410,000; AID 1159524, 2015; Potency, µM (doses to about 57.9 µM), actives largely listed as inhibitors; calls by dose curve; tested in HEK293T cells; also: read-out not given here; nearly all actives have a fitted effect of over 45% in size
Of the large screens only hits and unclear results are named; the others gave an inactive call. Hits are enriched below; roughly 7.3% of the tested compounds scored in any of these assays.

FC(F)(F)c1ccccc1-n1c(-c2ccco2)n[nH]c1=S	HCMV antiviral inconclusive, FMDV antiviral 14.1µM
O=C(Nc1cccc(-c2nc3cccnc3s2)c1)c1cccc(Br)c1	HCMV antiviral -66.6 (no result: HCV inhibitor)
Cc1cc(NC(=O)C(C)SCC(=O)OCc2c(Cl)cccc2Cl)no1 (stereo not drawn)	HCMV antiviral inconclusive
Cc1cc2ccccn2c1C(=O)c1ccc(NN)c([N+](=O)[O-])c1	VACV Venus inh inconclusive, HCMV antiviral inconclusive, VACV mCherry inh 0.89µM
O=C1/C(=C/c2cccnc2)CCC/C1=C\c1cccnc1	VACV Venus inh inconclusive, HCMV antiviral -101, HCV inhibitor inconclusive, VACV mCherry inh inconclusive, FMDV antiviral inconclusive
O=C(Nc1ccc2nc3ccccc3nc2c1)c1ccccc1	VACV Venus inh inconclusive, HCV inhibitor inconclusive, VACV mCherry inh 10µM
CC(=O)c1sc(NC(=O)c2oc3ccc(F)cc3c2C)nc1C	none (no result: VACV Venus inh, VACV mCherry inh)
Cc1cc(C)c(NC(=O)C2CCCO2)c(C)c1NC(=O)C1CCCO1 (stereo not drawn)	none
Cc1ccccc1Nc1nc(N)nc(CSc2ccc(F)cc2)n1	none (no result: VACV Venus inh, VACV mCherry inh)
O=C(c1ccc(CSc2nc3ccncc3n2Cc2ccccc2F)cc1)N1CCCCC1	HCMV antiviral -62.3 (no result: HCV inhibitor)
OC(COc1ccccc1)Cn1c2ccccc2c2ccccc21 (stereo not drawn)	HCV inhibitor inconclusive, VACV mCherry inh inconclusive
CCOC(=O)c1c(SCCN2CCCC2)n(-c2ccccc2)c(=S)n(-c2ccccc2)c1=O	HCV inhibitor inconclusive, FMDV antiviral 20µM
Cc1cc(C)n(-c2ccc(NC(=O)C3CCCCN3Cc3cccc4c3OCO4)cc2)n1 (stereo not drawn)	VACV Venus inh inconclusive, HCV inhibitor inconclusive
O=C1NC(=S)N/C1=C/c1cccnc1	HCMV antiviral -63
COCCNC(=O)C1(C)CCCN(Cc2ccc3ccccc3c2Br)C1 (stereo not drawn)	none (no result: HCV inhibitor)
c1ccc(-n2nnnc2CN2CCOCC2)cc1	HCMV antiviral -68 (no result: VACV Venus inh, VACV mCherry inh)
Cc1cc(NC(c2cccnc2)c2ccc3cccnc3c2O)no1 (stereo not drawn)	VACV Venus inh 16µM, HCMV antiviral -104, HCV inhibitor 2.5µM, FMDV antiviral inconclusive (no result: VACV mCherry inh)
Cc1ccc(-c2nn3c(C)nnc3s2)cc1NC(=O)c1ccc(-c2ccc(Cl)cc2Cl)o1	HCMV antiviral -73.6, HCV inhibitor inconclusive (no result: VACV Venus inh, VACV mCherry inh)
Cc1nc2sccn2c1CN1CCC2(CC1)CC2C(=O)Nc1ccc2c(c1)OCO2 (stereo not drawn)	none (no result: HCMV antiviral, HCV inhibitor)
CCCCCCCC/C=C\CCCCCCCC(N)=O	none (no result: HCMV antiviral, HCV inhibitor)
O=C1C(=O)N(CNc2ccccn2)c2ccccc21	HCMV antiviral -68 (no result: VACV Venus inh, VACV mCherry inh)
C=C1/C=C(\C)C(C)(O)CC(O)CC(=O)C(O)C(O)C(C)CC(C)OC(=O)/C(C)=C/CC/C=C/C(OC)C(O)CC(C)C1 (stereo not drawn)	none (no result: HCMV antiviral)
N#Cc1ccsc1NC(=O)CN1C(=O)NC2(CCCC2)C1=O	none (no result: VACV Venus inh, VACV mCherry inh, FMDV antiviral)
Cc1ccc2nc(C)c3c(c2c1)OC(C(C)(Cl)Br)C3 (stereo not drawn)	HCV inhibitor 7.1µM, FMDV antiviral inconclusive
CCc1cccc(NC(=O)c2cnc(SC)nc2-c2ccccc2)c1	none (no result: HCV inhibitor)
Cc1csc2c(N3CCN(C(=O)c4ccc(C(C)(C)C)cc4)CC3)ncnc12	HCMV antiviral -63, HCV inhibitor inconclusive (no result: VACV Venus inh, VACV mCherry inh)
COc1ccccc1NC(=O)COc1ccc(Br)cc1CNCCCN1CCOCC1	HCMV antiviral inconclusive, HCV inhibitor inconclusive (no result: VACV Venus inh, VACV mCherry inh)
O=c1[nH]c(=O)n(C2CC(O)C(CO)O2)cc1Br (stereo not drawn)	VACV mCherry inh inconclusive
